Results taken from PubChem BioAssay (NCATS).
Records with an inconclusive call do not appear. Active and inactive are the calls of the source. Calls follow the shape of the dose curve; as a rule, active = well fitted curve in the direction sought with a large enough effect; inconclusive = small, poorly fitted or top-dose-only effect, or another doubt; inactive = no such curve, though single readings can be large; an effect the other way counts as inactive or inconclusive.

Legend:
[1] = molecular target: Glutathione peroxidase 1 (Homo sapiens) (UniProt P07203); assay: Primary qHTS Assay for Inhibitors of Recombinant Selenoprotein Glutathione Peroxidase 1 (GPX1) (AID 1845191); also: nearly all actives have a fitted effect of over 65% in size; as to activity, negative = inhibition: % is scaled to controls: 0 for no effect and ±100 for the full control effect
Summary of the method: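 NADPH consumption tracked by fluorescence at 340/450 nm between t=0 and t=15 min, room temperature. Final mix: 10 nM GPX1, 100 nM glutathione reductase, 1 mM GSH, 0.5 mM NADPH, 0.5 mM cumene hydroperoxide, 0.01% BSA; 30 min compound–enzyme preincubation.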

[2] = molecular target: Phospholipid hydroperoxide glutathione peroxidase GPX4 (Homo sapiens) (UniProt P36969); assay: Primary qHTS Assay for Inhibitors of Recombinant Selenoprotein Glutathione Peroxidase 4 (GPX4) (AID 1845192); also: nearly all actives have a fitted effect of over 65% in size
Summary of the method: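 NADPH consumption followed by fluorescence at 340/450 nm, t=0 and after 15 min at room temperature. Reaction started with cumene hydroperoxide (0.5 mM final) after 30 min compound–GPX4 preincubation; final 200 nM GPX4, 100 nM GR, 1 mM GSH, 0.5 mM NADPH.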

[3] = molecular target: Luciferin 4-monooxygenase (Photinus pyralis) (UniProt P08659); assay: Primary firefly luciferase (FLuc) qHTS assay for identification of artifact compounds. (AID 1845220); also: nearly all actives have a fitted effect of over 60% in size
Summary of the method: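 Compounds sat 15 min at room temperature with 10 uM luciferin and 10 uM ATP (pH 7.6 Tris acetate). Firefly luciferase (10 nM final) was then added, and luminescence was read 5 min later. Data normalized to no-enzyme and DMSO controls were Hill-fitted.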

[4] = Primary fluorescence-based thiol-reactive (MSTI) qHTS assay for identification of artifact compounds. (AID 1845221);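 also: series mostly up to about 54 µM; thiol-reactive compounds lower the probe fluorescence signal; nearly all actives have a fitted effect of over 65% in size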
Summary of the method: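 Probe: MSTI 4 uM, PBS pH 7.4, 2% DMSO. Incubation 1 h, RT, light-protected. Readout fluorescence 525/598 nm.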

[5] = tested on: Nanoluciferase (engineered Oplophorus gracilirostris luciferase); assay: Primary Nanoluciferase (NLuc) qHTS assay for identification of artifact compounds. (AID 1845222);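 also: series mostly up to about 54 µM; 0% = DMSO and -100% = no enzyme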
Summary of the method: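 Luminescence from secreted NLuc (filtered, 1:55-diluted S16 cell medium) read 5 min after Nano-Glo substrate; compounds preincubated 15 min, RT. Hill fits of inhibition normalized to DMSO and no-enzyme.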

[6] = Primary redox qHTS assay for identification of artifact compounds. (AID 1845223);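 also: 0% = DMSO and 100% = reference compound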
Summary of the method: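 Redox-cycling detection via DTT (250 uM final) oxidation coupled to Amplex Red (25 uM)/HRP (250 mU/mL) in HBSS. 15 min preincubation plus 30 min after DTT, room temperature. Ex/Em 525/598 nm; 4-parameter Hill fit against DMSO and 10 uM DA3003.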

Phospholipid hydroperoxide glutathione peroxidase GPX4 (Homo sapiens), sequence (P36969 whole entry, looked up): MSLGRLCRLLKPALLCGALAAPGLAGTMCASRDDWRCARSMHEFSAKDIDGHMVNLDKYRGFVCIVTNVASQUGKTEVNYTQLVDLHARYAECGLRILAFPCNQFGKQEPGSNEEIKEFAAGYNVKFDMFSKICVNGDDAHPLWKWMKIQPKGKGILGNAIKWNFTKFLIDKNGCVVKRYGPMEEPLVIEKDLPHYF
Glutathione peroxidase 1 (Homo sapiens), sequence (P07203 whole entry, looked up): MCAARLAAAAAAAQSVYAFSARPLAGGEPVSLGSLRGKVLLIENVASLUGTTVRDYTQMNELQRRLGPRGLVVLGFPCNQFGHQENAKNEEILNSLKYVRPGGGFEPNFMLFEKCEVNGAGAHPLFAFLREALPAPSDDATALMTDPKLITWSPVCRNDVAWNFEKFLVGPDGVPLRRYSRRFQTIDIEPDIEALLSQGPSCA

CC(C)(O)c1ccn2c(-c3ccc(F)c(-c4ccc(F)cc4C#N)c3)cnc2c1F
inactive: Potency [1] | Potency [2] | Potency [3] | Potency [4] | Potency [5] | Potency [6]

O=c1cc(N2CCOCC2)nc2c3ccccc3ccn12
inactive: Potency [1] | Potency [2] | Potency [3] | Potency [4] | Potency [5] | Potency [6]

O=C(Nc1cc(C(F)(F)F)cc(C(F)(F)F)c1)c1cnc(Cl)nc1C(F)(F)F
inactive: Potency [1] | Potency [2] | Potency [3] | Potency [4] | Potency [5] | Potency [6]

C[C@H]1CC[C@@]2(OC1)O[C@H]1CC3C4CC[C@H]5C[C@@H](O)CC[C@]5(C)C4=CC(=O)[C@]3(C)[C@H]1[C@@H]2C (some centres not stated)
inactive: Potency [1] | Potency [2] | Potency [3] | Potency [4] | Potency [5] | Potency [6]

Cc1nc(N2CCN(C(=O)c3ccco3)CC2)c2c3c(sc2n1)CCCC3
inactive: Potency [1] | Potency [2] | Potency [3] | Potency [4] | Potency [5] | Potency [6]

Cn1c(SCC(=O)N2CCC[C@H]2C(=O)Nc2ccccc2-c2ccccc2)nc2ccccc21
inactive: Potency [1] | Potency [2] | Potency [3] | Potency [4] | Potency [5] | Potency [6]

CS(=O)(=O)Nc1ccc2oc3c(OC(F)F)ccc(C(=O)Nc4c(Cl)cncc4Cl)c3c2c1
inactive: Potency [1] | Potency [2] | Potency [3] | Potency [4] | Potency [5] | Potency [6]

Cc1cccc(-c2[nH]ncc2-c2ccnc3ccccc23)n1
inactive: Potency [1] | Potency [2] | Potency [3] | Potency [4] | Potency [5] | Potency [6]

CC[N+]1(C/C2=C/CCCCCC2)CCC(NC(=O)C2c3cc(Cl)ccc3Oc3ccc(Cl)cc32)CC1 (configuration not stated)
inactive: Potency [1] | Potency [2] | Potency [3] | Potency [4] | Potency [5] | Potency [6]

O=C(Nc1ccc(Cl)cc1)C1CCCN(C(=O)c2cccc(-c3ccco3)c2)C1 (configuration not stated)
inactive: Potency [1] | Potency [2] | Potency [3] | Potency [4] | Potency [5] | Potency [6]

C/C=C\NC(=O)C1NC(=O)C(CC(N)=O)NC(=O)C(NC(=O)C(=O)C(C)CC)Cc2ccc(O)c(c2)-c2cccc3c2NC(=O)C3(O)C1O (configuration not stated)
inactive: Potency [1] | Potency [2] | Potency [3] | Potency [4] | Potency [5] | Potency [6]

COC1CC(O[C@H]2CC[C@]3(C)C4CC[C@@]5(C)C(=O)[C@]4(CC[C@@H]3C2)CC[C@@H]5C2=CC(=O)OC2)OC(C)C1OC1OC(COC2OC(CO)C(O)C(O)C2O)C(O)C(O)C1O (some centres not stated)
inactive: Potency [1] | Potency [2] | outcome [3] inactive [at 11.6 µM] | activity change, negative = thiol reactive [4] 91.7% [at 11.5 µM] | activity, negative = inhibition [5] 0% [at 11.6 µM] | redox activity (% of DA3003) [6] 13.6% [at 11.5 µM]

CCNc1nc(Nc2cc(F)c(C(=O)N3CCOCC3)cc2OC)ncc1C(F)(F)F
inactive: Potency [1] | Potency [2] | Potency [3] | Potency [4] | Potency [5] | Potency [6]

O=C(NCc1nc2ccccc2c(=O)n1-c1ccc(F)cc1)Nc1ccc(Cl)c(C(F)(F)F)c1
inactive: Potency [1] | Potency [2] | Potency [3] | Potency [4] | Potency [5] | Potency [6]

CCCCc1ccc(NS(=O)(=O)c2ccc(F)cc2)cc1
inactive: Potency [1] | Potency [2] | Potency [3] | Potency [4] | Potency [5] | Potency [6]

CN(C)CCn1cc(-c2ccc(F)cc2)c(-n2cccc2)n1
inactive: Potency [1] | Potency [2] | Potency [3] | Potency [4] | Potency [5] | Potency [6]

CCC[C@H](N[C@H]1CCc2cc(F)cc(F)c2C1)C(=O)Nc1cn(C(C)(C)CNCC(C)(C)C)cn1
inactive: Potency [1] | Potency [2] | Potency [3] | Potency [4] | Potency [5] | Potency [6]

CCc1cnc(N2CCC(c3nc(COc4ccc(-n5cnnn5)cc4)cs3)CC2)nc1
inactive: Potency [1] | Potency [2] | Potency [3] | Potency [4] | Potency [5] | Potency [6]

O=C(Nc1ccc(CN2CCOCC2)cc1)c1ccc(-c2cccc(Cl)c2)o1
inactive: Potency [1] | Potency [2] | Potency [3] | Potency [4] | Potency [5] | Potency [6]

CCC(C)C(=O)O[C@H]1[C@H](O)[C@@]2(COC(C)=O)C(CC1(C)C)C1=CCC3[C@@]4(C)CC[C@H](O[C@@H]5O[C@H](C(=O)O)[C@@H](O)[C@H](O)[C@H]5O)[C@@](C)(CO)C4CC[C@@]3(C)[C@]1(C)C[C@@H]2O (some centres not stated)
inactive: Potency [1] | Potency [2] | outcome [3] inactive [at 11.6 µM] | activity change, negative = thiol reactive [4] 57.8% [at 11.5 µM] | activity, negative = inhibition [5] 3.16% [at 11.6 µM] | redox activity (% of DA3003) [6] 14.3% [at 11.5 µM]

C=C1CC2OC(=O)C(=C)C2C(OC(=O)/C(C)=C\C)CC2(C)OC1=CC2=O (configuration not stated)
inactive: Potency [1] | Potency [2] | Potency [3] | Potency [4] | Potency [5] | Potency [6]

O=C(NCC1(N2CCN(c3ccccc3)CC2)CCOCC1)c1cccnc1Sc1ccccc1
inactive: Potency [1] | Potency [2] | Potency [3] | Potency [4] | Potency [5] | Potency [6]
